The source of these data is PubChem BioAssay (Tox21).

Assay [1] addresses Thyrotropin-releasing hormone receptor (Homo sapiens) (UniProt P34981). Kind of assay: qHTS assay to identify small molecule agonists of the thyrotropin-releasing hormone receptor (TRHR) signaling pathway (AID 1346891; calls by dose curve; note: series mostly up to about 58 µM; % is set by controls: 0 for no effect and ±100 for the full control effect). Summed up:
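Readout was intracellular calcium fluorescence in TRHR-Hek293 cells. Cells were incubated 18 h, dye-loaded 2 h at 37 °C, and treated with compound in agonist mode.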
On the technique in general: Quantitative high-throughput screening tests each substance at several concentrations.

The nature of assay [2]: Human pregnane X receptor (PXR) small molecule agonists, qHTS cell viability counter screen (AID 1346977). Note: % is set by controls: 0 for no effect and ±100 for the full control effect; nearly all actives have a fitted effect of over 50% in size. Summed up: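 In each well, the PXR reporter HepG2 line was checked for viability: CellTiter-Fluor reagent added 23hr post-dosing, fluorescence read after 1hr incubation at 37C.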
Assay [3] in a line: Caspase-3/7 induction in HepG2 cells by small molecules, qHTS assay (AID 1346978). Note: % is set by controls: 0 for no effect and ±100 for the full control effect; nearly all actives have a fitted effect of over 15% in size. Summed up:
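Wild-type HepG2 cells, 2,000/well, settled 5 hr at 37 C and 5% CO2, then compound-treated for 17 hr; caspase-3/7 activity read by luminescent Caspase-Glo 3/7 after 30 min at room temperature.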

The nature of assay [4]: Caspase-3/7 induction in CHO-K1 cells by small molecules, qHTS cell viability counter screen (AID 1346979). Note: % is set by controls: 0 for no effect and ±100 for the full control effect; nearly all actives have a fitted effect of over 35% in size. Put shortly: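 Following a 5hr settling period, CHO-K1 cells at 1,500 per well received DMSO-dissolved compounds. Cell viability was quantified 16hr later by CellTiter-Fluor fluorescence, measured after 1hr with reagent at 37C.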
The nature of assay [5]: Caspase-3/7 induction in CHO-K1 cells by small molecules, qHTS assay (AID 1346980). Note: % is set by controls: 0 for no effect and ±100 for the full control effect; nearly all actives have a fitted effect of over 15% in size. Summed up:
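Wild-type CHO-K1 cells exposed to compounds for 17hr at 37 C, 5% CO2. Caspase-3/7 activity then measured by Caspase-Glo 3/7 luminescence after 30min at room temperature.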

Assay [6] in a line: Caspase-3/7 induction in HepG2 cells by small molecules, qHTS cell viability counter screen (AID 1346981). Note: series mostly up to about 92 µM; % is set by controls: 0 for no effect and ±100 for the full control effect; nearly all actives have a fitted effect of over 30% in size. Put shortly: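 Steps: seed 2,000 HepG2 cells per well; incubate 5 hr at 37 C; pin-add compounds in DMSO; incubate 16 hr; add CellTiter-Fluor; after 1 hr at 37 C and 5% CO2, read fluorescence.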
Assay [7] deals with Nuclear receptor subfamily 1 group I member 2 (Rattus norvegicus) (UniProt Q9R1A7). Kind of assay: Rat pregnane X receptor (rPXR) activation by small molecules, qHTS assay (AID 1346983). Note: % is set by controls: 0 for no effect and ±100 for the full control effect; nearly all actives have a fitted effect of over 20% in size. Conditions: rPXR luciferase reporter cells, One-Glo luminescence, 24 h; stronger effect = higher value. Summed up:
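Cell-based rPXR activation assay: rPXR cells, 2,000 per well, rested 5hr at 37 C, then exposed to compounds in DMSO for 24 hr at 37 C. Luciferase activity read by One-Glo luminescence after 30 min at room temperature.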

For assay [8], the target named is Nuclear receptor subfamily 1 group I member 2 (Homo sapiens) (UniProt O75469). As to the kind of experiment: CYP3A4 induction through human pregnane X receptor (PXR) by small molecules, qHTS assay (AID 1346984). Note: % is set by controls: 0 for no effect and ±100 for the full control effect; nearly all actives have a fitted effect of over 40% in size. Put shortly:
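Steps: seed DPX-2 cells, 5 hr at 37C; pin-transfer compounds; 24 hr at 37C; add Luciferin-IPA (3uM final), 3 hr at 37C; add One-Glo, 30 min RT; read luminescence.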

The target is the same in assay [9]. Kind of assay: Human pregnane X receptor (PXR) activation by small molecules, qHTS assay (AID 1346985). Note: potency is the fitted concentration of half-maximal effect; nearly all actives have a fitted effect of over 40% in size. Put shortly:
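DPX-2 cells (HepG2 co-transfected with a PXR response element and a CYP3A4-promoter luciferase construct) were seeded at 2,000 per well, rested 5 hr at 37C, then exposed to DMSO-dissolved compounds for 24 hr. Activation was read as luciferase luminescence.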

Assay [10] addresses Cytochrome P450 2D6 (Homo sapiens) (UniProt P10635). As to the kind of experiment: Cytochrome P450 Family 2 Subfamily D Member 6 (CYP2D6) small molecule antagonists: luciferase reporter qHTS assay (AID 1671196). Note: series mostly up to about 120 µM; % is set by controls: 0 for no effect and ±100 for the full control effect; nearly all actives have a fitted effect of over 50% in size. Summed up:
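P450-Glo format: CYP2D6 converts a proluciferin substrate to luciferin in an NADPH-driven reaction lasting 1 h at room temperature. Light output, proportional to CYP2D6 activity, reflects interference by test chemicals.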

For assay [11], the target named is Cytochrome P450 2C19 (Homo sapiens) (UniProt P33261). As to the kind of experiment: Cytochrome P450 Family 2 Subfamily C Member 19 (CYP2C19) small molecule antagonists: luciferase reporter qHTS assay (AID 1671197). Note: nearly all actives have a fitted effect of over 65% in size. Note: potency is the fitted concentration of half-maximal effect. Summed up: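 Compounds were tested on CYP2C19 activity via proluciferin conversion to luciferin. The 37C, 1 h reaction followed NADPH addition; detection reagent stopped it.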
Cytochrome P450 2C19 (Homo sapiens), sequence (P33261 whole entry, looked up): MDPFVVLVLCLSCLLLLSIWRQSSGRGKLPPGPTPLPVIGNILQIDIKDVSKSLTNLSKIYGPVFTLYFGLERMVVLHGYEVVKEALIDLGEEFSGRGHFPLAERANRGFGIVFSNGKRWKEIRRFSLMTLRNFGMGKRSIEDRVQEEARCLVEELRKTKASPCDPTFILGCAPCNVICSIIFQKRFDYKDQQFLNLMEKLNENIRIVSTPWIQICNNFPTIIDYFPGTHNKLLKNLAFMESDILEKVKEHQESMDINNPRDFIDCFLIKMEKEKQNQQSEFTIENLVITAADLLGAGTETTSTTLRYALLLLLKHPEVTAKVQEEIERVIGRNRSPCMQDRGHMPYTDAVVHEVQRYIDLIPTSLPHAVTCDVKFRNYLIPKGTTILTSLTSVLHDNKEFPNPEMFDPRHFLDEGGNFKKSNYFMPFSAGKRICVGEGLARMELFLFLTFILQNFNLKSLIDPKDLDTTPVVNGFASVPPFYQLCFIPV
A general note: In a reporter assay the amount or activity of a reporter protein is the signal.

Assay [12] addresses Cytochrome P450 2C9 (Homo sapiens) (UniProt P11712). Kind of assay: Cytochrome P450 Family 2 Subfamily C Member 9 (CYP2C9) small molecule antagonists: luciferase reporter qHTS assay (AID 1671198). Note: nearly all actives have a fitted effect of over 50% in size. Note: potency is the fitted concentration of half-maximal effect. Summed up: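 P450-Glo proluciferin substrate with CYP2C9 enzyme; 10 min RT preincubation, then NADPH regeneration 1 h at 37C; luciferin detection reagent 20 min RT, luminescence in relative luminescence units.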

Assay [13] addresses Cytochrome P450 1A2 (Homo sapiens) (UniProt P05177). Kind of assay: Cytochrome P450 Family 1 Subfamily A Member 2 (CYP1A2) small molecule antagonists: luciferase reporter qHTS assay (AID 1671199). Note: nearly all actives have a fitted effect of over 50% in size. Note: potency is the fitted concentration of half-maximal effect. Put shortly:
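Inhibition of CYP1A2 conversion of proluciferin to luciferin, detected by luminescence. Reaction run 1 h at room temperature with NADPH regeneration after brief compound preincubation.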

Assay [14] has as its target Nuclear receptor subfamily 1 group I member 2 (Homo sapiens) (UniProt O75469). Kind of assay: Human pregnane X receptor (PXR) small molecule agonists, qHTS assay (AID 1346982). For activation: % is set by controls: 0 for no effect and ±100 for the full control effect. Note: nearly all actives have a fitted effect of over 35% in size. Note: potency is the fitted concentration of half-maximal effect. Summed up:
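Agonist mode qHTS: PXR-Luc HepG2 cells plated 5 hr before DMSO-dissolved compounds were pinned in, cultured 24 hr at 37 C, 5% CO2; ONE-Glo luminescence readout.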

The target of assay [15] is Voltage-gated inwardly rectifying potassium channel KCNH2 (Homo sapiens) (UniProt Q12809). As to the kind of experiment: Human Ether-a-go-go-Related Gene (hERG) channel small molecule antagonists: fluorescence cell-based qHTS assay (AID 1671200). Summed up:
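In this thallium-flux screen, overnight-cultured U2OS cells bearing the channel are dye-loaded in darkness for an hour, rested 10 min at room temperature, and then monitored kinetically at 480/540 nm for two minutes post-stimulus.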

Assay [16] concerns the target Cytochrome P450 3A4 (Homo sapiens) (UniProt P08684). As to the kind of experiment: Cytochrome P450 Family 3 Subfamily A Member 4 (CYP3A4) small molecule antagonists: luciferase reporter qHTS assay (AID 1671201). Summed up:
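CYP3A4 activity was followed with a P450-Glo proluciferin substrate. Test compounds in DMSO were preincubated 10 min; NADPH regeneration then ran 1 h, and light output was read 20 min after detection reagent.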

Unmarked numbers belong to inactive results. Records with an inconclusive call do not appear. Calls of active or inactive are those of the source. Unless noted, calls come from the whole dose curve; as a rule, active = well fitted curve in the direction sought with a large enough effect in the repeat runs; inconclusive = weak or mixed curves; inactive = no such curve, though single readings can be large; an effect the other way counts as inactive or inconclusive.

Voltage-gated inwardly rectifying potassium channel KCNH2 (Homo sapiens), sequence (Q12809 whole entry, looked up): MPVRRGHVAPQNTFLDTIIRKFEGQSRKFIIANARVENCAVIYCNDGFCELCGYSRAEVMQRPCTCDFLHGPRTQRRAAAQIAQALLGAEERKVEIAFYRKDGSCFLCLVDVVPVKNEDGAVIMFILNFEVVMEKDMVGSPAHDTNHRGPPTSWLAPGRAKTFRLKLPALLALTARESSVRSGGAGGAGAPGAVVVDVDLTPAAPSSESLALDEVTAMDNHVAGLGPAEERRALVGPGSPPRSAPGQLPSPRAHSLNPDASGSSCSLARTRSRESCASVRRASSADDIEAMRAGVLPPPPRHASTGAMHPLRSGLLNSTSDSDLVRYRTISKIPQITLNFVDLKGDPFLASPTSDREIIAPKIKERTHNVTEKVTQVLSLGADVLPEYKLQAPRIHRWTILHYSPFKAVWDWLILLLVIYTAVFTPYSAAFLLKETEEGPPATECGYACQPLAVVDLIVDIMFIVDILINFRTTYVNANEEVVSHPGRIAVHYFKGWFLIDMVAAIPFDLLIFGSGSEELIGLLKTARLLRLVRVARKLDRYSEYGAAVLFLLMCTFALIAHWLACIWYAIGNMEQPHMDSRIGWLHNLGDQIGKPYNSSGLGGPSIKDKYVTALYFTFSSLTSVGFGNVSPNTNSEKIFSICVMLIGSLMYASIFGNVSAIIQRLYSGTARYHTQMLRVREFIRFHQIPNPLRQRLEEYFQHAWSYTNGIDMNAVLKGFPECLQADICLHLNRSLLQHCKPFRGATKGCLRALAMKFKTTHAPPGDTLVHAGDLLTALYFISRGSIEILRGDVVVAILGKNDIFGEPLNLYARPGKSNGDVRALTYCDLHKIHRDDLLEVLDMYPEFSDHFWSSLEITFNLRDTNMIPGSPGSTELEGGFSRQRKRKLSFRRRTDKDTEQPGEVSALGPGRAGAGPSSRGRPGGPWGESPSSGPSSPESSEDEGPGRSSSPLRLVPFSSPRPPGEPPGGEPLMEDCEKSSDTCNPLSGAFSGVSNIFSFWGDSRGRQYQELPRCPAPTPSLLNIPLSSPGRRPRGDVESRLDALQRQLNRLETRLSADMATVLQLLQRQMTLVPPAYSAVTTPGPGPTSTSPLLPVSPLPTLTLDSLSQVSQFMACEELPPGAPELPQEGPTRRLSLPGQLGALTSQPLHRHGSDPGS
Nuclear receptor subfamily 1 group I member 2 (Homo sapiens), sequence (O75469 whole entry, looked up): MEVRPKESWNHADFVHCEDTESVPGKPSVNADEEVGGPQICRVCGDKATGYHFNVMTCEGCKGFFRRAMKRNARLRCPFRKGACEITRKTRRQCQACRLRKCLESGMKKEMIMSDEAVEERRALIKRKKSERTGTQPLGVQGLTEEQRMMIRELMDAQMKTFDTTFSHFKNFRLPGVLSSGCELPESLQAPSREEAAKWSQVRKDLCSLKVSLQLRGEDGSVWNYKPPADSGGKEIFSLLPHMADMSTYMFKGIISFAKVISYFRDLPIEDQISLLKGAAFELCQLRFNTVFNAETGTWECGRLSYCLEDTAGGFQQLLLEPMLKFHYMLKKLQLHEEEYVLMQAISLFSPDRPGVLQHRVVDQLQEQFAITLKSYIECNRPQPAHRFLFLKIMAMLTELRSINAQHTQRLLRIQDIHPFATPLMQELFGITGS
Cytochrome P450 1A2 (Homo sapiens), sequence (P05177 whole entry, looked up): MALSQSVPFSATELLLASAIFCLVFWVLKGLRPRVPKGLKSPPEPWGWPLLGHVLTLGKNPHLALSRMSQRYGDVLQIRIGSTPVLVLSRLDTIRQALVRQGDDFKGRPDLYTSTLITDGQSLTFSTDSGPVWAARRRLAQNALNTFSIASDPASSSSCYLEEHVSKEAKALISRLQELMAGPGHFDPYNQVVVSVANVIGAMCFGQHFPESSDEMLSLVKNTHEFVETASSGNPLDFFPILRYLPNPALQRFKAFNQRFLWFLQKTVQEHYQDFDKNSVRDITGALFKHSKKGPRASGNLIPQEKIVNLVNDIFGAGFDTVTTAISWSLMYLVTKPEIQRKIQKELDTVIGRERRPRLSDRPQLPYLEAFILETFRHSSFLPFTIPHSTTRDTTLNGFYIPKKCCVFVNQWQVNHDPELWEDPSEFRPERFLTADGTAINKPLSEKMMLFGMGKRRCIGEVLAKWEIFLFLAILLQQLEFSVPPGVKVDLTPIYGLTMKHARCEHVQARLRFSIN
Cytochrome P450 2C9 (Homo sapiens), sequence (P11712 whole entry, looked up): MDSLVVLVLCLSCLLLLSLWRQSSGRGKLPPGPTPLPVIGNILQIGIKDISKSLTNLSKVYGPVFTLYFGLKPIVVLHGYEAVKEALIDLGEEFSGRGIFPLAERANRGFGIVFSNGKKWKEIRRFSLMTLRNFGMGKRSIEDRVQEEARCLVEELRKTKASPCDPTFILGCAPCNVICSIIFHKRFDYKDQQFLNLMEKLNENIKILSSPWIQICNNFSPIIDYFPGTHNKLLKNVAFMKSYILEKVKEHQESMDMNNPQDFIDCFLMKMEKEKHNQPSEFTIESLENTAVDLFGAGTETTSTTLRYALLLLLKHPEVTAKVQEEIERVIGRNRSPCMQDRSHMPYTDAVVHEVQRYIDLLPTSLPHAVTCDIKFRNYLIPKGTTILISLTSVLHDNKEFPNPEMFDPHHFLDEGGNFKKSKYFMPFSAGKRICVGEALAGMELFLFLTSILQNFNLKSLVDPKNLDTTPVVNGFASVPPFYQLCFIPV
Thyrotropin-releasing hormone receptor (Homo sapiens), sequence (P34981 whole entry, looked up): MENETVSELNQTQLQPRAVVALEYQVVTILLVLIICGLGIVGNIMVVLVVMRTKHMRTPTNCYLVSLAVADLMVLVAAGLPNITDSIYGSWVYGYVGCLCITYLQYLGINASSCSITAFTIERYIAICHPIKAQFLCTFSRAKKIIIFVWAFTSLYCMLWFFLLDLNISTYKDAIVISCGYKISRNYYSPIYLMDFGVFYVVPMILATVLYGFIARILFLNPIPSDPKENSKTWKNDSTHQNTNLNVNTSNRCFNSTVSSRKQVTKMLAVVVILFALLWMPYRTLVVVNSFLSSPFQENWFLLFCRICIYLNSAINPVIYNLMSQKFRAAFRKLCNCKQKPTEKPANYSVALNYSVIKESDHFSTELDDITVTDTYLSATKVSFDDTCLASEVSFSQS
Cytochrome P450 2D6 (Homo sapiens), sequence (P10635 whole entry, looked up): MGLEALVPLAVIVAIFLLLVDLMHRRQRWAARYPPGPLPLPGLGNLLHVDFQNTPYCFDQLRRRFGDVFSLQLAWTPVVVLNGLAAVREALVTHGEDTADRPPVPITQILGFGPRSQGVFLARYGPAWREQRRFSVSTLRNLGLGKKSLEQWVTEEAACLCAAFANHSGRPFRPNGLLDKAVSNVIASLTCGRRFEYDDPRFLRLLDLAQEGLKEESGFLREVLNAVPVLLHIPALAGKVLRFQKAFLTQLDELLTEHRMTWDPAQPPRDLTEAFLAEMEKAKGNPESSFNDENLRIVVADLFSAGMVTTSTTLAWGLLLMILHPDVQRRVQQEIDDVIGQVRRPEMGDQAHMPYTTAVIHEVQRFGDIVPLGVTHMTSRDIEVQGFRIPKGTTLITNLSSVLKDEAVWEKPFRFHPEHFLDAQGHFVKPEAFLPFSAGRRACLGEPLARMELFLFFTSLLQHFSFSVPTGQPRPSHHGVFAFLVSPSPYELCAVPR
Cytochrome P450 3A4 (Homo sapiens), sequence (P08684 whole entry, looked up): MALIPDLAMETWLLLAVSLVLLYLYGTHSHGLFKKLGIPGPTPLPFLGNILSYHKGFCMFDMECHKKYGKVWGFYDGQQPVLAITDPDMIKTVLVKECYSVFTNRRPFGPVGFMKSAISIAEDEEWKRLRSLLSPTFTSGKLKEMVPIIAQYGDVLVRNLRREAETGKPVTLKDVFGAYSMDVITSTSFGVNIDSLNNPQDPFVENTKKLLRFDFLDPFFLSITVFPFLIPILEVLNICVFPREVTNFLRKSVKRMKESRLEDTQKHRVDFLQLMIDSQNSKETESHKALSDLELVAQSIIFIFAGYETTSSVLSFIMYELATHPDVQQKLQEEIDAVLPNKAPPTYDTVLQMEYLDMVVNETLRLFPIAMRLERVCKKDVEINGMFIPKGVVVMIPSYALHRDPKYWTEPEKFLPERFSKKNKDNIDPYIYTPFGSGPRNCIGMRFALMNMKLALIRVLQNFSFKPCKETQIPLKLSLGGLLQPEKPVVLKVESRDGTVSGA
Nuclear receptor subfamily 1 group I member 2 (Rattus norvegicus), sequence (Q9R1A7 whole entry, looked up): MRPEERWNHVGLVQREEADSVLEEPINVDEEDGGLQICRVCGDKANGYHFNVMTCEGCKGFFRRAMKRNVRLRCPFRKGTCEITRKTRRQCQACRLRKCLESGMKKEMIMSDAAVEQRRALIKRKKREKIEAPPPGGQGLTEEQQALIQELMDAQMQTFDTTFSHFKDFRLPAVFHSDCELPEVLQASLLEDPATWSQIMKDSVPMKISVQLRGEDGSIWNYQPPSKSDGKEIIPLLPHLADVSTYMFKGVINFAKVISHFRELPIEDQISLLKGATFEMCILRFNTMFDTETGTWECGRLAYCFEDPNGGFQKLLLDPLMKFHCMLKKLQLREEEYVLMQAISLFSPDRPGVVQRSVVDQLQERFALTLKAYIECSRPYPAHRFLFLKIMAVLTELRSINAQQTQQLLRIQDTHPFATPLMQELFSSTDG

Take `COc1ccc(S(=O)(=O)N2c3ccc(Cl)cc3[C@@](O)(c3ccccc3Cl)[C@H]2C(=O)N2CCC[C@@H]2C(N)=O)cc1OC`: the outcome in assay [1] and in [5] was inactive. Further, the Potency entry in assay [2], in [3], in assay [4], in [6], in [8] and in assay [10] was “inactive” throughout. Besides, the Potency entry in [11] and in [13] was “inactive” in each case. Moreover, the max activation in assay [7] is 11.3%. Besides, the values for the Potency in [9] and in assay [12] were 14.1 µM (active) and 17.4 µM (active), respectively.

Take `CC(C)c1ccc2cc(C(C)C)ccc2c1`: the result in [1] and in assay [5] was inactive. In addition, the Potency result in assay [2], in assay [3], in assay [4], in [6], in assay [10] and in assay [15] was “inactive” each time. Moreover, the Potency entry in assay [16] is “inactive”. Moreover, the Potency in assay [14] is 61.1 µM (active).

`CCCOC(=O)C(C)O` (centres undefined): the compound was classed as inactive in [1] and in assay [5]. The Potency result in assay [2], in assay [3], in assay [4], in [6], in assay [14] and in assay [10] was “inactive” throughout. For the same compound, the Potency entry in [15] and in assay [16] was “inactive” each time. Besides, the Potency in assay [13] is 40.8 µM (active).

`CCOCCOCCOCC`: the outcome in assay [1] and in assay [5] was inactive. The Potency result in [2], in [3], in assay [4], in assay [6], in assay [14] and in [11] was “inactive” throughout. Besides, the Potency result in [12], in assay [13], in assay [15] and in [16] was “inactive” in each case.

As for `C=Cc1ccccn1`, the compound was called inactive in assay [1] and in assay [5]. The Potency entry in [2], in assay [3], in [4], in assay [6], in assay [14] and in assay [10] was “inactive” in each case. Also, the Potency entry in assay [13], in assay [15] and in [16] was “inactive” each time.

With `CC(C)(C)OC(=O)c1ccc(O)cc1`, the outcome in [1] and in assay [5] was inactive. In addition, the Potency entry in [2], in assay [3], in assay [4], in assay [6], in assay [15] and in assay [16] was “inactive” throughout. Besides, the Potency in assay [14] was 27.3 µM (active); in assay [11] it was 63.3 µM (active); in [13], 31.7 µM (active).

With `O=C1O[C@@H]2[C@@H](O)[C@H](O)O[C@@H]2[C@H]1O`, the compound was classed as inactive in assay [1] and in [5]. Also, the Potency result in [2], in assay [3], in assay [4], in assay [6], in assay [14] and in assay [10] was “inactive” in each case. For the same compound, the Potency entry in assay [13], in [15] and in assay [16] was “inactive” in each case.

As to `CCC(CC)CO`, the compound was classed as inactive in assay [1] and in [5]. In addition, the Potency result in assay [2], in assay [3], in assay [4], in [6], in assay [14] and in assay [10] was “inactive” each time. For the same compound, the Potency result in [12], in assay [13], in assay [15] and in assay [16] was “inactive” each time.

For the compound `O=C(O)c1cc(Cl)cc([N+](=O)[O-])c1Cl`, the compound was classed as inactive in assay [1] and in assay [5]. Besides, the Potency entry in [2], in [3], in assay [4], in assay [6], in assay [14] and in assay [11] was “inactive” each time. The Potency result in [15] and in [16] was “inactive” each time. The Potency was 71 µM (active) in [12] and 39.9 µM (active) in [13].

For the compound `CCCCCCCCCC(C)=O`, the compound was classed as inactive in assay [1] and in assay [5]. Moreover, the Potency result in assay [2], in assay [3], in assay [4], in assay [6], in [14] and in [11] was “inactive” in each case. Moreover, the Potency result in assay [13], in assay [15] and in assay [16] was “inactive” in each case.
